SRC3 inh: SRC3 coactivator transcriptional activity inhibitors, primary screen, cell-based, luminescence | HEK293 GAL4-SRC3 luciferase reporter | inhibition, % at 3.6 µM | actives 0.17% (n = 360,000) | AID 588352, 2011;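 active = inhibition above a per-campaign cutoff, the mean of all compounds plus 3 SD, cut at about 60% in these data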;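 note: 0% = DMSO-treated cells and 100% = gossypol-treated cells at 36 µM; higher means less SRC3-driven luciferase light from the GAL4 reporter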
NR2F2 inh: NR2F2 transcriptional activity inhibitors, primary screen, cell-based, luciferase reporter, HEK293T, luminescence | HEK293T NGFI-A luciferase reporter | inhibition, % at 8.6 µM | actives 0.7% (n = 370,000) | AID 686940, 2013;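 active = inhibition above a per-plate cutoff, mean inhibition of test wells between control levels plus 3 SD, cut at about 38% in these data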;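 note: cells cotransfected with COUP-TFII expression vector driving the NGFI-A reporter; 0% = median of COUP-TF2 test wells and 100% = reporter-only cells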
NCOA1 inh: SRC1 coactivator transcriptional activity inhibitors, primary screen, cell-based, luminescence; AID 588354, 2011; HEK293 GAL4-SRC1 luciferase reporter; Nuclear receptor coactivator 1 (Homo sapiens), Q15788; actives 0.12% (n = 360,000); inhibition, % at 3.6 µM;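 active = inhibition above the campaign mean plus 3 SD, with each screening campaign given its own cutoff, cut at about 60% in these data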;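 note: 0% = DMSO treated cells and 100% = gossypol at 36 µM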
NCOA2 inhibitor: inhibition of GAL4-SRC2 driven luciferase reporter, primary screen, SRC2 inhibitor project, cell-based, luminescence; Nuclear receptor coactivator 2 (Homo sapiens), Q15596; HEK293 GAL4-SRC2 luciferase reporter; inhibition, % at 9 µM; actives 0.17% (n = 370,000);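 active = inhibition above the mean inhibition of all tested compounds plus 3 SD, set per campaign, cut at about 52% in these data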;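 note: 0% = DMSO treated cells and 100% = cells given Gossypol at 36 µM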
Target sequence (Q15596 whole entry, looked up, the tested form may be a part): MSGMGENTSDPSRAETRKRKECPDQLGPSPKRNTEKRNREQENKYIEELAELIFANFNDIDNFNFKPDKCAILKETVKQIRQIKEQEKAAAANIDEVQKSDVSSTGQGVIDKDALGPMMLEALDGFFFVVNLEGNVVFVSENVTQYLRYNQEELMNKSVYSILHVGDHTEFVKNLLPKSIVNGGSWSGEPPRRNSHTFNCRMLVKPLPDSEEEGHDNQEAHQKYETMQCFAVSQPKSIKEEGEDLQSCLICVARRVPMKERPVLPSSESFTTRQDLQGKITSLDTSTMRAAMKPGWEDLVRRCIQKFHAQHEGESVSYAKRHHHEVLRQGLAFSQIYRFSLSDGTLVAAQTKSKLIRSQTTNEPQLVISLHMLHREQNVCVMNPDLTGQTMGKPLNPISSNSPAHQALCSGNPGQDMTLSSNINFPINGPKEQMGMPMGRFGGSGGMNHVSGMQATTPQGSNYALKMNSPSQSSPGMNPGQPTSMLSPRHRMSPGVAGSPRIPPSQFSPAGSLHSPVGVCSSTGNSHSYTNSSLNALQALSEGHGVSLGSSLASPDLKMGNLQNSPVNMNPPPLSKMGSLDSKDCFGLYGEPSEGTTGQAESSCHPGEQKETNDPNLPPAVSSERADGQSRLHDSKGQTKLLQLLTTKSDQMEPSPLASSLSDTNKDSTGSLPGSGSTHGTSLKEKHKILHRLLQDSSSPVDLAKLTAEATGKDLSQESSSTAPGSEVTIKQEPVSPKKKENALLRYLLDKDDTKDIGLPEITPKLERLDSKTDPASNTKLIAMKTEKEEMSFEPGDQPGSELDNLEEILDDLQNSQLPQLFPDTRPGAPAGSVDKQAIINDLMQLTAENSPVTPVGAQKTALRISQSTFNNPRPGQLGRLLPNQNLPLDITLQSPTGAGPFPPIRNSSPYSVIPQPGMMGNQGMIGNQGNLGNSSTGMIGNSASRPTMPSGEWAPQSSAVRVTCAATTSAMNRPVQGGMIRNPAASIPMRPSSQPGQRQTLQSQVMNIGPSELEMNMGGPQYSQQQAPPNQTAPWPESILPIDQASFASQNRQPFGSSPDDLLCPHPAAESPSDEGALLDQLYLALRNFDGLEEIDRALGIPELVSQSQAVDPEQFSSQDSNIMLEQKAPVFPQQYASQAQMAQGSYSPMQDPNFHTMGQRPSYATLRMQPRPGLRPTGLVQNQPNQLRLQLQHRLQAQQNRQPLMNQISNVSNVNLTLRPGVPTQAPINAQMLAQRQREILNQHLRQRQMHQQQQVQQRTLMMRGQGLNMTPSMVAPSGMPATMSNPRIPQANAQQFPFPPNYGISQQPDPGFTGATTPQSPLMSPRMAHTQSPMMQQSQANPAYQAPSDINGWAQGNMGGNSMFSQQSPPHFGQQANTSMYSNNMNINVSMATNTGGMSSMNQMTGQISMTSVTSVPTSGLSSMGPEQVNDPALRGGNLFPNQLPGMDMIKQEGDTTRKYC
NR5A2 inv ag: LRH-1 (NR5A2) inverse agonists, primary screen, cell-based, luminescence, HEK293T, StAR-luciferase reporter | inhibition, % at 3.6 µM | LRH-1 transfected, 24 h | actives 0.13% (n = 360,000) | Nuclear receptor subfamily 5 group A member 2 (Homo sapiens), O00482 | AID 602396, 2012;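 active = inhibition above the mean inhibition of all tested compounds plus 3 SD, cut at about 73% in these data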;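 note: 0% = DMSO wells and 100% = reporter-only cells lacking LRH-1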
VP16 Luc counter: Gal4-VP16 luciferase reporter inhibitors, counter-screen for COUP-TFII antagonist project, cell-based, luminescence, HEK293; shares compounds with NR2F2 inh; inhibition, % at 8.5 µM; actives 25% (n = 2,500); in the data active = inhibition above about 13%
NR2F2 inh conf: NR2F2 transcriptional activity inhibitors, confirmation, cell-based, luciferase reporter, HEK293, triplicate; actives 45% (n = 2,500); shares compounds with NR2F2 inh; HEK293 NGFI-A luciferase reporter, luminescence; inhibition, % at 8.5 µM; AID 687008, 2013;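 active = mean inhibition over three repeats above a set limit taken from the earlier primary screen, cut at about 38% in these data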;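 note: 100% = cells given the luciferase reporter alone without the COUP-TF2 vector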
* marks the source's active call; other numbers are inactive results; . = no result shown. An excerpt weighted towards active compounds, which were near 0.81% of everything screened.

SMILES	SRC3 inh	NR2F2 inh	NCOA1 inh	NCOA2 inhibitor	NR5A2 inv ag	VP16 Luc counter	NR2F2 inh conf
CC(=O)c1cccc(NC(=O)c2cnn3c(C)cc(C)nc23)c1	.	-21.4	.	.	.	.	.
COC(=O)[C@]12C=CCN1[C@H](c1ccc(Cl)cc1)c1c(c3ccccc3n1S(=O)(=O)c1ccc(C)cc1)C2	.	7.3	.	-4.8	.	.	.
COc1ccc(-c2nc(CS(=O)CC(=O)NCc3ccco3)c(C)o2)cc1 (centres undefined)	-28.1	6.9	-9.3	-25.0	15.9	.	.
CCOc1ccc(-c2cc(C(=O)Nc3ccc(C)c(NS(C)(=O)=O)c3)[nH]n2)c(C)c1	18.1	62.4*	29.3	15.6	26.1	-5.6	21.6
COc1ccc(CN(C)C(=O)/C=C/c2ccc(S(=O)(=O)N3CCCCCC3)cc2)cc1	18.3	38.4*	-8.5	13.1	10.2	10.3	27.4
CC(C)N1C/C(=C/c2ccsc2)C(=O)/C(=C/c2ccsc2)C1	10.6	46.9*	12.5	-49.0	9.4	37.9*	68.0*
C=CCN=C1NN=C(c2cc(C)n(CCOC)c2C)CS1	27.6	86.1*	12.6	69.5*	-6.9	75.5*	96.0*
Cc1cc(C)n(CC(=O)NNC(=O)c2cccc(C(F)(F)F)c2)n1	-9.6	0.2	7.0	18.4	8.5	.	.
CN(C)c1ccc(C=c2c3cc([N+](=O)[O-])ccc3n3c2cc(-c2ccccc2)[n+]3C)cc1	53.4	68.5*	12.2	-4.4	61.0	53.4*	58.9*
C=Cc1ccc(C(=O)N(Cc2ccc(F)cc2)C(C(=O)N(C)C2CCCC2)c2ccc(OC)c(OC)c2)cc1 (centres undefined)	.	-6.1	.	-9.1	.	.	.
O=C(CCl)N(Cc1ccccc1)c1ccccc1	16.9	18.0	-1.8	37.1	26.0	.	.
C=CCCC1CN(Cc2ccc(OC)cc2)S(=O)(=O)c2c(cccc2N2CCCCC2)O1 (centres undefined)	.	0.4	.	8.6	.	.	.
O=C(NNC(=O)c1ccccc1O)c1ccc(Cl)c(S(=O)(=O)N2CCc3ccccc32)c1	18.6	48.4*	27.6	-9.4	16.3	0.0	39.3*
N#CCC[C@@H]1CC[C@]2(CCCN(Cc3ccc(Cl)cc3)C2)O1	.	-8.3	.	5.1	.	.	.
c1ccc(-c2cn(-c3ccccc3)c3[n+]2CCCS3)cc1	16.5	3.9	-10.7	6.5	2.0	.	.
CC(=O)N1CCOc2ccc(S(=O)(=O)NCC3CCC(C(=O)Nc4ccc(C)cn4)CC3)cc21 (centres undefined)	24.8	38.6*	7.9	36.8	37.1	9.0	23.7
Cc1cc(SCC(=O)c2ccccc2)n2nc(C)nc2n1	-6.6	45.0*	-1.9	2.7	21.1	13.2*	32.1

Screening results (PubChem)
